Test results as given in PubChem BioAssay (EPA / NIEHS).
Several values for one entry are separate records, joined by “and”; a condition that tells them apart may be missing. Equal entries are not always repeated. Records with an inconclusive call do not appear. Some structures have more than one record in an assay (separate samples or runs), and their calls can disagree. Activity calls are given as the source filed them. The calls were made as follows, unless noted: active = hit-call score of the fitted dose curve at least 0.9, where 1 is the maximum; inconclusive = response in the unintended direction; inactive = score below 0.9.

Experiments:
[1] = molecular target: Peroxisome proliferator-activated receptor gamma (Homo sapiens) (UniProt P37231); test: NVS_NR_hPPARg: NovaScreen (NVS) Nuclear Receptor Binding Assay for human Peroxisome Proliferator-activated Receptor gamma (PPARg) (AID 2283370)
In short: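 Fluorescence polarization readout of ligand binding to extracted human PPARg, measured at 2 h. Duplicate single-point screen at 25 uM, then concentration-series retesting; activity defined as signal loss versus DMSO.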

[2] = molecular target: Estrogen receptor beta (Homo sapiens) (UniProt Q92731); test: OT_ER_ERbERb_1440: Odyssey Thera (OT) 24-hour HEK293T Protein-Complementation Assay for Estrogen Receptor-beta/-beta Homodimer (AID 2283380);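 also: fluorescence gain from ER beta LBD homodimer complementation read by laser scanning cytometry; scored as signal increase over DMSO baseline for both agonists and antagonists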
In short: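 HEK293T cells stably expressing human ER-beta LBD (aa 310-547) PCA homodimer pair, dosed 24 h; formaldehyde-fixed, Draq5-stained. Readout: increase in nuclear (agonist) or nuclear plus cytoplasmic (antagonist) fluorescence intensity versus DMSO, gain-of-signal fitting.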

[3] = molecular target: Estrogen receptor (Homo sapiens) (UniProt P03372); test: OT_ERa_GFPERaERE_0480: Odyssey Thera (OT) 8-hour HeLa Transcription Induction Assay for Estrogen Receptor (AID 2283381; active = hit-call score of the fitted dose curve at least 0.9, where 1 is the maximum; inactive = score below 0.9)
In short: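 Fluorescence microscopy with high-content image analysis measures ERE-driven GFP induction in HeLa cells at 8 h post-dose. Increases fitted against DMSO baseline.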

[4] = molecular target: Estrogen receptor (Homo sapiens) (UniProt P03372); test: OT_ERa_GFPERaERE_0120: Odyssey Thera (OT) 2-hour HeLa Transcription Induction Assay for Estrogen Receptor (AID 2283382)
In short: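 Fluorescence-microscopy images of the GFP-ERα/ERE reporter, scored by high-content image algorithms, give the readout. HeLa exposure lasted 2 h, and only signal increase over DMSO was fitted.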

[5] = molecular target: Bile acid receptor (Homo sapiens) (UniProt Q96RI1); test: OT_FXR_FXRSRC1_0480: Odyssey Thera (OT) 8-hour HEK293T Protein-Complementation Assay for Farnesoid X receptor/SRC-1 Co-activator (AID 2283383)
In short: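 Binding of FXR to coactivator SRC-1 was read as fluorescence from a reconstituted split reporter in HEK293T cells, 8 h after chemical addition. Only increases in signal versus DMSO were fit.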

[6] = molecular target: Retinoic acid receptor RXR-alpha (Homo sapiens) (UniProt P19793); test: OT_NURR1_NURR1RXRa_0480: Odyssey Thera (OT) 8-hour HEK293T Protein Complementation Assay for Nurr1/retinoid X receptor (RXR) (AID 2283385)
In short: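 Interaction of Nurr1 with RXRα read as reconstituted reporter fluorescence in a HEK293T fragment-complementation system, 8 h post-treatment; increase over DMSO baseline analysed.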

[7] = molecular target: Peroxisome proliferator-activated receptor gamma (Homo sapiens) (UniProt P37231); test: OT_PPARg_PPARgSRC1_0480: Odyssey Thera (OT) 8-hour Protein-Complementation Assay for Peroxisome Proliferator-activated Receptor Gamma / SRC-1 Co-activator (AID 2283387);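 also: nuclear to cytoplasmic split Venus YFP fluorescence ratio reporting PPARg SRC-1 interaction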
In short: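 Read-out: 488 nm N/C fluorescence ratio from complemented Venus YFP fragments, ≥350 cells per image, gain-of-signal fitted against DMSO baseline. Fusions of PPARg/SRC-1 with IFP1/IFP2 expressed transiently in HEK293T; compounds applied 8 h.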

[8] = molecular target: guinea pig Sigma Receptor, Non-selective Binding, SIGMAR1 (gene 100135589) (UniProt Q60492); test: NVS_OR_gSIGMA_NonSelective: NovaScreen (NVS) Nuclear Receptor Binding Assay for guinea pig Sigma Receptor, Non-selective Binding (AID 2283367)
In short: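 Test chemicals were screened in duplicate at 25 uM, then in concentration series if active, against radioligand binding to guinea pig brain membranes; filtration and scintillation counting at 1 h measured remaining bound ligand.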

[9] = molecular target: human Norepinephrine Transporter (NET), SLC6A2 (gene 6530) (UniProt P23975); test: NVS_TR_hNET: NovaScreen (NVS) Transporter Assay for human Norepinephrine Transporter (NET) (AID 2283377);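 also: cell-free membrane protein extracted from CHO cells expressing human NET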;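 as to AC50: displacement of radioligand from human NET seen as loss of scintillation signal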
In short: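 In this cell-free binding screen, chemicals at 25 uM (duplicate) compete with a radioligand for CHO-derived human NET over 1 hour, with filter-based radiodetection.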

[10] = molecular target: mouse Estrogen Receptor alpha (Era), Esr1 (gene 13982) (UniProt P19785); test: NVS_NR_mERa: NovaScreen (NVS) Nuclear Receptor Binding Assay for mouse Estrogen Receptor alpha (Era) (AID 2283378);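 also: hit means loss of bound radioligand signal relative to DMSO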
In short: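 Filter radiodetection of radioligand displacement from extracted receptor protein, measured 18 h post-dose. Single 25 uM concentration in duplicate initially, with concentration-series follow-up. Binding loss fitted relative to DMSO.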

[11] = tested on: guinea pig Dopamine Transporter (DAT), gene 100714898; test: NVS_TR_gDAT: NovaScreen (NVS) Transporter Assay for guinea pig Dopamine Transporter (DAT) (AID 2283369);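 also: active compounds lower bound radioligand signal relative to DMSO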
In short: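 Radioligand displacement on membranes from guinea pig striatum, 2 h exposure, bound label counted by filtration and scintillation. Tested at 25 uM in duplicate, then actives in concentration series to 50 uM; DMSO as negative control.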

[12] = molecular target: human Dopamine Transporter (DAT), SLC6A3 (gene 6531) (UniProt Q01959); test: NVS_TR_hDAT: NovaScreen (NVS) Transporter Assay for human Dopamine Transporter (DAT) (AID 2283374);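 also: activity means loss of bound radioligand signal relative to DMSO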
In short: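 Extracted human SLC6A3 protein incubated 1 h with radioligand and test chemical; bound fraction separated on filters and counted. Single 25 uM duplicate screen preceded concentration-response follow-up; positive and negative controls on every plate.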

[13] = molecular target: Norway rat Vesicular Monoamine Transporter (VMAT2), neurotransmitter transporter, Slc18a2 (gene 25549) (UniProt Q01827); test: NVS_TR_rVMAT2: NovaScreen (NVS) Transporter Assay for Norway rat Vesicular Monoamine Transporter (VMAT2), neurotransmitter transporter (AID 2283376);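 also: actives lower the bound radioligand signal below the DMSO level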
In short: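 Binding endpoint from rat forebrain tissue, cell-free; 1 h incubation; filtered radioligand counted; 25 uM duplicate primary then dose series; DMSO negative control.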

[14] = molecular target: Agonist Androgen Response Element (ARE), AR (gene 367) (UniProt P10275); test: OT_AR_ARELUC_AG_1440: Odyssey Thera (OT) 24-hour CHO-K1 Luciferase Assay for Agonist Androgen Response Element (ARE) (AID 2283379)
In short: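 Luminescence increase above DMSO, read after a 24 h compound treatment of CHO-K1 cells expressing an androgen response element luciferase reporter, gives the single primary endpoint; concentration-response fitting used the positive direction.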

[15] = molecular target: human Adenosine Transporter (Adot), SLC29A1 (gene 2030) (UniProt Q99808); test: NVS_TR_hAdoT: NovaScreen (NVS) Transporter Assay for human Adenosine Transporter (Adot) (AID 2283368)
In short: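 Binding displacement on U937 extracted protein, read 1 h post-dose by filtration and scintillation counting. Primary duplicate test at 25 uM, then singleton concentration series with 50 uM top; DMSO baseline.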

[16] = molecular target: human Serotonin Transporter (SERT), SLC6A4 (gene 6532) (UniProt P31645); test: NVS_TR_hSERT: NovaScreen (NVS) Transporter Assay for human Serotonin Transporter (SERT) (AID 2283372)
In short: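 Human platelet membrane preparation; displacement of radioligand from serotonin transporter measured after 1 h by filtration and scintillation counting. Single 25 uM duplicate screen, then concentration series for actives, with DMSO as negative baseline.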

[17] = tested on: rat Norepinephrine Transporter (NET), gene 83511; test: NVS_TR_rNET: NovaScreen (NVS) Transporter Assay for rat Norepinephrine Transporter (NET) (AID 2283373)
In short: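 Competitive radioligand displacement at the rat NET using forebrain membrane preparations, 1 h incubation, filter-based scintillation readout. Primary testing in duplicate at a single 25 uM concentration; confirmed actives retested across concentrations.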

[18] = molecular target: rat Serotonin Transporter (SERT), Slc6a4 (gene 25553) (UniProt P31652); test: NVS_TR_rSERT: NovaScreen (NVS) Transporter Assay for rat Serotonin Transporter (SERT) (AID 2283375)
In short: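 Radioligand binding with competitive displacement on rat forebrain membrane preparations, counted by filtration and scintillation after 1 h. Primary single-point duplicates at 25 uM; active chemicals followed up in concentration-response. DMSO served as baseline.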

[19] = molecular target: Bile acid receptor (Homo sapiens) (UniProt Q96RI1); test: OT_FXR_FXRSRC1_1440: Odyssey Thera (OT) 24-hour HEK293T Protein-Complementation Assay for Farnesoid X receptor/SRC-1 Co-activator (AID 2283384)
In short: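 Protein-fragment complementation: FXR and SRC-1 fused to reporter fragments that reassemble on interaction, read by fluorescence intensity. Human HEK293T cells measured 24 h post-dose; positive-direction fit versus DMSO.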

[20] = molecular target: Retinoic acid receptor RXR-alpha (Homo sapiens) (UniProt P19793); test: OT_NURR1_NURR1RXRa_1440: Odyssey Thera (OT) 24-hour HEK293T Protein Complementation Assay for Nurr1/retinoid X receptor (RXR) (AID 2283386)
In short: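 Gain in fluorescence, fitted relative to DMSO, reflects Nurr1–RXRα association in HEK293T cells after 24 h dosing. Bait and prey are each linked to a reporter-protein fragment that reassembles on interaction.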

Measured: AC50

Peroxisome proliferator-activated receptor gamma (Homo sapiens), sequence (P37231 whole entry, looked up, the tested form may be a part): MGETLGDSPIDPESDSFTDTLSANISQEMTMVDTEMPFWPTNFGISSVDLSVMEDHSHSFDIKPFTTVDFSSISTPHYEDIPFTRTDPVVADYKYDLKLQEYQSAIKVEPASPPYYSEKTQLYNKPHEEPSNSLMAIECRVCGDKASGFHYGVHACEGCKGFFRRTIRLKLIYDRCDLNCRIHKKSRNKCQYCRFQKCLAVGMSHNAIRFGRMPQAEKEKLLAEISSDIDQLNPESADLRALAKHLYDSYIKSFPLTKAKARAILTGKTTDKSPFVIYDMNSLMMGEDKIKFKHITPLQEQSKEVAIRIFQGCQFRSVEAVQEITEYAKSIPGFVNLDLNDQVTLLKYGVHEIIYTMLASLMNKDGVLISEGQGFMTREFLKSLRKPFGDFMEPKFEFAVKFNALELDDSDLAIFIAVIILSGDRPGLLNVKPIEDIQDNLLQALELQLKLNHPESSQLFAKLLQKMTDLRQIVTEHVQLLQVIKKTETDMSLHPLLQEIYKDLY
guinea pig Sigma Receptor, Non-selective Binding, SIGMAR1 (gene 100135589), sequence (Q60492 whole entry, looked up): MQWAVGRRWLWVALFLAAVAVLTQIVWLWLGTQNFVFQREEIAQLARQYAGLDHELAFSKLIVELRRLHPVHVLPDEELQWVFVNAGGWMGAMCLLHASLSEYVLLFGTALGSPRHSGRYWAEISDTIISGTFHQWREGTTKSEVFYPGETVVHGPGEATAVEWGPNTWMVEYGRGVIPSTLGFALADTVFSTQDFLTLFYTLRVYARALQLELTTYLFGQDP
mouse Estrogen Receptor alpha (Era), Esr1 (gene 13982), sequence (P19785 whole entry, looked up): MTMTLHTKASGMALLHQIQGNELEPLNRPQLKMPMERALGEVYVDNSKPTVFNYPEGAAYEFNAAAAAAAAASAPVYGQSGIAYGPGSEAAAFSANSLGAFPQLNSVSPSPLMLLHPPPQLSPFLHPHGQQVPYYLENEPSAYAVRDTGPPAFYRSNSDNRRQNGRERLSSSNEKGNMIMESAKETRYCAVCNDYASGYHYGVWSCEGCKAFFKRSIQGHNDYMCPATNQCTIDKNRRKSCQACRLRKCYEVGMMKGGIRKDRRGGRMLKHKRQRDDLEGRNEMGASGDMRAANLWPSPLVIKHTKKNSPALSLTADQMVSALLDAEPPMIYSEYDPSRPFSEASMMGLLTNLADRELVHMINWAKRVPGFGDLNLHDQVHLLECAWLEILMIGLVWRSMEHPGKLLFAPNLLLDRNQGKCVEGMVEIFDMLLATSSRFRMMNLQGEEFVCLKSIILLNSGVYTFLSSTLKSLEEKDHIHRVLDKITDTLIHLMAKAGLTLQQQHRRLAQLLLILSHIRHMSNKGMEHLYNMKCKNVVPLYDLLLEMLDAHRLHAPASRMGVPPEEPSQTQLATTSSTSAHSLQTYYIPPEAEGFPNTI
human Norepinephrine Transporter (NET), SLC6A2 (gene 6530), sequence (P23975 whole entry, looked up): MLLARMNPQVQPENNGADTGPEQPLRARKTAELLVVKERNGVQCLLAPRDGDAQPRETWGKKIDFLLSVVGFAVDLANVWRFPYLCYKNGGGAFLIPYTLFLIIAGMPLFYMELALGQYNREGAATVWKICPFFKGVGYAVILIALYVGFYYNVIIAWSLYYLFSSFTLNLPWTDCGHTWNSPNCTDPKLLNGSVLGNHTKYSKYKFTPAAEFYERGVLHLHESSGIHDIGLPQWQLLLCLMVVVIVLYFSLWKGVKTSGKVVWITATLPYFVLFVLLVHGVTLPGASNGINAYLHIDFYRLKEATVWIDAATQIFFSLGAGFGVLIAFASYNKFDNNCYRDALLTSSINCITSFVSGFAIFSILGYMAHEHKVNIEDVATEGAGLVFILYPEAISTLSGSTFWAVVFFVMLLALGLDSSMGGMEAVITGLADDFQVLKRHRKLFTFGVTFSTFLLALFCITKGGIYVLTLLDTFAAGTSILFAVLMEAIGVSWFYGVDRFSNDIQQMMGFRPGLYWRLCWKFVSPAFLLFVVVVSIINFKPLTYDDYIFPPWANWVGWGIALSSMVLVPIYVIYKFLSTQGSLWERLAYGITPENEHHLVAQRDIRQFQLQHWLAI
Bile acid receptor (Homo sapiens), sequence (Q96RI1 whole entry, looked up, the tested form may be a part): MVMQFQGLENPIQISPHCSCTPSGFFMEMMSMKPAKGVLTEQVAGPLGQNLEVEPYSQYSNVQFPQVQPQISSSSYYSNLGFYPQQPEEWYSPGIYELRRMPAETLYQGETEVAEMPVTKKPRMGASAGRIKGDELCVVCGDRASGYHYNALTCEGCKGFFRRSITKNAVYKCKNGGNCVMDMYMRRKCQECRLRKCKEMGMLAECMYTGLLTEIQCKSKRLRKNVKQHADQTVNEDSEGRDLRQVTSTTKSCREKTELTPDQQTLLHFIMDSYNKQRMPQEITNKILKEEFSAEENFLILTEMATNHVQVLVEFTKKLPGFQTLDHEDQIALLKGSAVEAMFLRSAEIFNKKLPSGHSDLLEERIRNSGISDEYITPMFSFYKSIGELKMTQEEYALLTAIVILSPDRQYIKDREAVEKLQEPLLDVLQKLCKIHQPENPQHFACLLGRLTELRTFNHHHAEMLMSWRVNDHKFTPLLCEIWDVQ
Estrogen receptor beta (Homo sapiens), sequence (Q92731 whole entry, looked up, the tested form may be a part): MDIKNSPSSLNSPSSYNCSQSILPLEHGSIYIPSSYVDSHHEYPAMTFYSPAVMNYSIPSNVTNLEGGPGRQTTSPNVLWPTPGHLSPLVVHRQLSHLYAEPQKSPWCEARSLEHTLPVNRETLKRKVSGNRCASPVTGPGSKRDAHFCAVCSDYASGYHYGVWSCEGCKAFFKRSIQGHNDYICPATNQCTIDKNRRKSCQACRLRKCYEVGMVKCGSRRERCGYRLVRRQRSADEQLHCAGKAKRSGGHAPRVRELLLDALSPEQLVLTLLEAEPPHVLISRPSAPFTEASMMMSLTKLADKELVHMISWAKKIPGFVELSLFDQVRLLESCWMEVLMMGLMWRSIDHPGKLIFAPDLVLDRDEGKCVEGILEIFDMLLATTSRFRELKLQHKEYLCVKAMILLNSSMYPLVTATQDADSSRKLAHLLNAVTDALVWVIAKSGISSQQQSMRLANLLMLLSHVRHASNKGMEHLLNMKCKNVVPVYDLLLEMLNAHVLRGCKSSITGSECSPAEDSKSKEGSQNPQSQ
Estrogen receptor (Homo sapiens), sequence (P03372 whole entry, looked up): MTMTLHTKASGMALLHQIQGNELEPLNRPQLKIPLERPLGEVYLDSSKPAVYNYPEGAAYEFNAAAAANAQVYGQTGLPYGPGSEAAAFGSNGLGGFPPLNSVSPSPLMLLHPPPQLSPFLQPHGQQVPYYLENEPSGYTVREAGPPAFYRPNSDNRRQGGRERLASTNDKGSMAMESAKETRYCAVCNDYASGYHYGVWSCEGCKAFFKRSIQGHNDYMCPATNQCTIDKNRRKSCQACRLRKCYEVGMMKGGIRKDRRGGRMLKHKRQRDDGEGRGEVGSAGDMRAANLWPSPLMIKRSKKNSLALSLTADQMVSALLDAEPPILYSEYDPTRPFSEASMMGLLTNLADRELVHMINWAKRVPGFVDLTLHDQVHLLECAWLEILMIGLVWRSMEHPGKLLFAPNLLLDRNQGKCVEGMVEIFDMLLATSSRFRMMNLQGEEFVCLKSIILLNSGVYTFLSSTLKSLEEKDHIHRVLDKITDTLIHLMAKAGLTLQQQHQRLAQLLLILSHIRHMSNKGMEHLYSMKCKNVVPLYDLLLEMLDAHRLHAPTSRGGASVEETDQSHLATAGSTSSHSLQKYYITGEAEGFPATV
Retinoic acid receptor RXR-alpha (Homo sapiens), sequence (P19793 whole entry, looked up, the tested form may be a part): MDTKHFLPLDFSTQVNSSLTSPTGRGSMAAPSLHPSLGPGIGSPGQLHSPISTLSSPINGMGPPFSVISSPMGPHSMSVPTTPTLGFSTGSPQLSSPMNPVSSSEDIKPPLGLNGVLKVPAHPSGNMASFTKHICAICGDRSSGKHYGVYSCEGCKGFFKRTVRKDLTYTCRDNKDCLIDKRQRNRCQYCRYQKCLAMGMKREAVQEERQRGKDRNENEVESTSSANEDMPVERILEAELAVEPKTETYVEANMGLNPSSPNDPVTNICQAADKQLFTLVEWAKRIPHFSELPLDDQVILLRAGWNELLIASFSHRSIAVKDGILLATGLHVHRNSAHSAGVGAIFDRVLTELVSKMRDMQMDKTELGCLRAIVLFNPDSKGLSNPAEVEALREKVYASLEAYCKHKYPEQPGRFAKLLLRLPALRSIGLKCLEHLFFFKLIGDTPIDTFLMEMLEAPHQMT
human Dopamine Transporter (DAT), SLC6A3 (gene 6531), sequence (Q01959 whole entry, looked up): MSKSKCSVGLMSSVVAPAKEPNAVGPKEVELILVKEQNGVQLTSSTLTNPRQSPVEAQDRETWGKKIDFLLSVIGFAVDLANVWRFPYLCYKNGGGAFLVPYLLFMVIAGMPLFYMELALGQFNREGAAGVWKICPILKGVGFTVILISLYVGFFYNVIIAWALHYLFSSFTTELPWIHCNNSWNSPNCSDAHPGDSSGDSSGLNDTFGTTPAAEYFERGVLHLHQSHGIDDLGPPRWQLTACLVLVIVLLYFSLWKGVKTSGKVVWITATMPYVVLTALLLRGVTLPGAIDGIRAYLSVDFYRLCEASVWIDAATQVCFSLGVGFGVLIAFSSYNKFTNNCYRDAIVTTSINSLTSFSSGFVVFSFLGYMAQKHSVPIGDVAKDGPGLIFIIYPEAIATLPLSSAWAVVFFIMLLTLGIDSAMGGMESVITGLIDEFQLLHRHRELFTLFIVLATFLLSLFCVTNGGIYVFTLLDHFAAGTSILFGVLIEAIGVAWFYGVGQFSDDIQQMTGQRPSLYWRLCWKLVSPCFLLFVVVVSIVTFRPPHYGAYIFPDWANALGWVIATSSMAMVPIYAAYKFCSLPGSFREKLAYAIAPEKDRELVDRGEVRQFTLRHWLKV

CNC(=O)O/N=C/C(C)(C)S(C)=O (stereo unspecified)
inactive: [1] | [2] | [3] | [4] | [5] | [6] | [7]

NC(=S)Nc1ccccc1
active: [8] 33 µM | [9] 15.4 µM

CCC[CH2][Sn]([CH2]CCC)([CH2]CCC)[O]C(=O)c1ccccc1
active: [1] 1.83 µM
inactive: [1] | [10] | [3] | [7]

Nc1cccc2ccccc12
active: [9] 14.8 µM
inactive: [8]

CC(C)(C)CC(C)(C)c1ccc(O)cc1
inactive: [11] | [13] | [14]
active: [12] 15.1 µM | [9] 11.7 µM | [2] 1.04 µM and 593 nM and 1.02 µM | [5] 11.2 µM | [6] 11.3 µM and 11.2 µM

Nc1ccc(Cl)cc1C(=O)c1ccccc1
active: [11] 6.19 µM | [12] 1.73 µM | [9] 12 µM

CCN1CCC2(CC1)COc1cc3c(cc12)N(C(=O)c1ccc(-c2ccc(-c4nnc(C)o4)cc2C)cc1)CC3
inactive: [16] | [17] | [14] | [2] | [3] | [4] | [7]
active: [8] 3.01 µM | [15] 1.11 µM | [11] 7.47 µM | [12] 6.34 µM | [18] 7.6 µM | [9] 10.1 µM | [10] 0.174 µM

O=C(O)C(F)(F)C(F)(F)C(F)(F)C(F)(F)C(F)(F)C(F)(F)C(F)(F)C(F)(F)C(F)(F)C(F)(F)F
inactive: [9] | [2] | [5] | [19] | [6] | [7]
active: [1] 6.31 µM

COC(=O)c1sccc1S(=O)(=O)NC(=O)Nc1nc(C)nc(OC)n1
inactive: [1] | [2] | [3] | [4] | [7]

O=[N+]([O-])c1ccc(O)c([N+](=O)[O-])c1
inactive: [1] | [14] | [2] | [3] | [4] | [6] | [7]

CC(C)(OO)c1ccccc1
active: [3] 35.3 µM
inactive: [1] | [9] | [4] | [7]

C[C@]12CCC(=O)C[C@@H]1CC[C@@H]1[C@@H]2CC[C@]2(C)[C@@H](O)CC[C@@H]12
active: [8] 5.71 µM | [2] 6.06 µM and 8.11 µM and 7.61 µM
inactive: [2] | [6] | [7]

Clc1ccc(C2(Cn3cncn3)CC(Br)CO2)c(Cl)c1 (stereo unspecified)
inactive: [1] | [2] | [3] | [4] | [5] | [19] | [6] | [7]

CCOC(=O)/C=C(C)/C=C/C[C@@H](C)CCCC(C)C
active: [8] 11 µM

CCC(=O)C(CC(C)N(C)C)(c1ccccc1)c1ccccc1 (stereo unspecified)
active: [8] 2.1 µM | [17] 11.3 µM | [18] 0.0639 µM | [9] 5.61 µM
inactive: [14] | [2] | [3] | [4] | [5] | [19] | [6] | [20] | [7]

Cn1sc(Cl)cc1=O
active: [9] 1.59 µM
inactive: [12] | [2] | [3] | [4] | [5] | [19] | [6] | [7]

CN(C)N=O
inactive: [1] | [2] | [19] | [6] | [7]

CCCCCCCCc1ccc(O)cc1
active: [2] 12.3 µM
inactive: [1] | [6] | [7]

CC(=[OH+])/C=C(/C)[O-].CC(=[OH+])/C=C(/C)[O-].CC(=[OH+])/C=C(/C)[O-].[Fe]
inactive: [13]

NNC(=S)NN
inactive: [2] | [3] | [4] | [7]
active: [10] 0.0993 µM

Clc1ccc(COC(Cn2ccnc2)c2ccc(Cl)cc2Cl)cc1 (stereo unspecified)
active: [3] 63.8 µM | [6] 11.2 µM
inactive: [10] | [2] | [4] | [7]

CC(C)(C)c1cc(O)ccc1O
inactive: [3] | [4] | [5] | [6] | [20] | [7]
active: [9] 13.8 µM | [19] 62.2 µM | [6] 69.5 µM
